The list is not random: actives were taken first. Their share in the collection is about 19%.
HT1080 IDH1KD tx: toxicity to HT-1080 IDH1 knockdown cells (counter line); HT-1080 IDH1 knockdown viability, ATP luminescence, 48 h; Potency, µM (series often up to 46.1 µM), without a hit: at the top dose activity, negative = toxicity, most hits filed as cytotoxic; 2% of 360,000 active; AID 686971;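 note: potency is the fitted concentration of half-maximal effect; 0% = DMSO wells and -100% = cell-free medium wells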
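CellTiter-Glo luminescence after 48 h compound exposure at 37 degrees C of IDH1-knockdown HT-1080 cells in 5% FBS RPMI. %Activity scaled between DMSO wells and cell-free media wells, with curves fitted and assigned curve classes.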
ELG1 DNA repair: ELG1-dependent DNA repair inhibition | HEK293T ELG1-luciferase reporter, luminescence, 16 h; DNA damage induced by 5-fluorouridine | Potency, µM (top dose mostly 46.1 µM), without a hit: at the top dose activity change, negative = inhibition, usual class: inhibitors | 2.3% of 330,000 active | AID 504467; note: potency is the fitted concentration of half-maximal effect; nearly all actives have a fitted effect of over 55% in size
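Luminescence from the luciferase reporter, measured 30 min after ONE-Glo reagent at room temperature, was the read-out. Beforehand, 2,000 cells per well were exposed for 16 hr at 37 °C to 5-fluorouridine together with compound or vehicle.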
TDP1 cell noCPT: qHTS for Inhibitors of human tyrosyl-DNA phosphodiesterase 1 (TDP1): qHTS in cells in absence of CPT; DT40 Tdp1-/- hTDP1 cells, no CPT, ATP luminescence, 48 h; Potency, µM (top dose mostly 46.2 µM), without a hit: top-dose activity change, negative = growth inhibition, actives largely listed as inhibitors; 15% of 420,000 active; note: potency is the fitted concentration of half-maximal effect; nearly all actives have a fitted effect of over 55% in size
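DT40 Tdp1-/-;hTDP1 cells, no CPT (DMSO vehicle only), 400 cells/well; compounds pin-transferred; ≥48 hr, 37 °C; CellTiter-Glo 30 min RT dark, luminescence read.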
DT40 TDP1 CPT: growth inhibition of DT40 Tdp1-/-;hTDP1 cells with camptothecin (screen for TDP1 inhibitors); chicken DT40 Tdp1-/-;hTDP1 cells + 20 nM CPT, ATP luminescence, 48 h; Potency, µM (highest dose often 46.2 µM), for the others: at the top dose activity change, negative = growth inhibition, actives largely listed as inhibitors; 12% of 420,000 active; AID 686979; note: potency is the fitted concentration of half-maximal effect; nearly all actives have a fitted effect of over 55% in size
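Chicken DT40 Tdp1-/- cells complemented with human TDP1, 400 cells/well, exposed to compounds plus 20 nM camptothecin for at least 48 h at 37 C; viability read as ATP content by CellTiter-Glo luminescence.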
IL1B secr inh: inflammasome signaling inhibition, IL-1 beta readout; activity change, % at 57.5 µM; 4.7% of 360,000 active; THP-1 LPS/ATP IL-1B secretion, AlphaLISA, 16 h; stronger effect = lower value; AID 743279; in the data active = activity change below about -50%; inconclusive = mostly about -30% to -49%
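Secreted IL-1B measured by AlphaLISA bead assay after 16 h compound exposure of THP-1 cells; compounds (final up to 57.5 uM) added 1 h before LPS (250 ng/mL) and ATP (1.25 mM) stimulation; lower signal means less secretion.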
HT1080NT lethal: kills 2HG-producing HT-1080-NT fibrosarcoma cells | Potency, µM (top dose mostly 46.1 µM), for inactives: at the highest dose activity, negative = less viability, usual class: cytotoxic | 1.6% of 360,000 active | HT-1080-NT fibrosarcoma viability, CellTiter-Glo ATP luminescence, 48 h;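 note: NT is the 2HG producing partner of a matched IDH1 knockdown line; potency is the fitted concentration of half-maximal effect; 0% = DMSO-treated cells and -100% = media-only wells without cells; nearly all actives have a fitted effect of over 55% in size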
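HT-1080-NT fibrosarcoma cells (2HG-overproducing), 750 cells/well in RPMI with 5% FBS, dosed after 2 h and incubated 48 h at 37C. CellTiter-Glo luminescence normalized to DMSO and no-cell wells; concentration-response curves fitted and classed.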
An asterisk follows results filed as active; ? = inconclusive; / = no result shown. Unless noted, calls come from the whole dose curve; as a rule, active = well fitted curve in the direction sought with a large enough effect; inconclusive = small, poorly fitted or top-dose-only effect, or another doubt; inactive = no such curve, though single readings can be large; an effect the other way counts as inactive or inconclusive. Unless noted, % is set by controls: 0 for no effect and ±100 for the full control effect.

SMILES	HT1080 IDH1KD tx	ELG1 DNA repair	TDP1 cell noCPT	DT40 TDP1 CPT	IL1B secr inh	HT1080NT lethal
C(=N\Nc1ncnc2nc[nH]c12)/c1cccs1	-4%	?	2%	2%	-74*	-8%
COc1cc(C(O)c2nc(-c3ccccc3)cs2)ccc1F (stereo not drawn)	-77%	/	6.5µM*	7.3µM*	-20	?
CCN(CC)S(=O)(=O)c1cccc(NC(=O)COc2ccc(C#N)cc2OC)c1	-2%	?	23µM*	?	34	-10%
Oc1ccc(NCc2ccccc2OCc2ccccc2)cc1	?	?	23µM*	18µM*	-74*	-21%
COC(=O)c1c(C)[nH]c(C(=O)CSc2ncnc3sc(-c4ccccc4)cc23)c1C	-4%	-1%	16µM*	18µM*	26	-3%
CN(C)c1ccc(/C=N/NC(=O)c2ccc(CN3C(=O)c4cccc5cccc3c45)cc2)cc1	/	-4%	/	/	/	/
COC(=O)CC1Oc2ccccc2-n2cc(-c3ccc(F)cc3)nc21 (stereo not drawn)	/	/	8.2µM*	9.2µM*	/	/
Cc1ccc(-c2csc(NC(=O)c3ccccc3F)c2C(=O)O)cc1	-9%	?	21µM*	?	-20	-28%
COc1ccc(C(CNc2ncnc3sccc23)N(C)C)cc1OC (stereo not drawn)	-5%	0%	-22%	0%	18	-24%
Cc1cc(C(=O)CN2C(=O)NC3(CCCCC3)C2=O)c(C)n1Cc1ccc2c(c1)OCO2	-8%	-2%	23µM*	8.2µM*	39	1%
Cc1ccc(Sc2c(C)nn(C(=O)COc3ccccc3Br)c2C)cc1	/	/	-3%	-12%	/	/
COc1ccc(NC(=O)N(C)[C@H]2C[C@H]3c4[nH]c5ccc(-c6ccc(OC)cc6)cc5c4CCN3C[C@H]2[C@H](C)O)cc1	16µM*	/	?	?	?	23µM*
Cc1ccc(NC(=O)CN(C)S(=O)(=O)c2cccs2)c(Br)c1	?	?	?	-7%	-6	-12%
COc1cc(/C=C(\CC(=O)O)c2nc3ccccc3s2)ccc1OCC(=O)Nc1ccccc1F	6%	/	?	-2%	22	13%
CNC(=O)c1c(NC(=O)c2ccco2)sc2c1CCCC2	-2%	2%	-28%	-26%	-81*	1%
Cc1cccc(OC(C)C(=O)Nc2ncn[nH]2)c1 (stereo not drawn)	/	/	6%	7%	/	/
CC(=O)N1CCc2c(sc3nc(SCC(N)=O)n(-c4ccc(F)c(Cl)c4)c(=O)c23)C1	/	/	15%	5%	/	/
O=C(COC(=O)c1cccc(Br)c1)NC1CCCCCCC1	1%	/	?	?	-14	3%
O=C(CSc1nnc(NC(=O)c2ccccc2F)s1)NCc1ccco1	-1%	?	?	-17%	4	10%
CCCCN1C(Nc2ccccc2)=NC[C@@H]1CC(C)C	1%	-4%	?	?	-2	-1%
CCCCCC(=O)N1CC2(CC)CN(C(=O)CCCCC)CC(CC)(C1)C2=O	-8%	-2%	?	16µM*	3	-5%
CC1(C)SC(=S)N(/N=C/c2ccc(O)cc2)C1N(O)C(=O)Nc1ccc([N+](=O)[O-])cc1 (stereo not drawn)	?	6%	?	23µM*	-6	?
O=C(Nc1ccnn1C1CCN(Cc2ccc(CO)o2)CC1)c1cccc(F)c1	-2%	/	?	-5%	-24	-3%
O=C(c1cc(COc2ccc(F)c(F)c2)on1)N1CCN(C/C=C/c2ccccc2)CC1	?	-12%	26µM*	?	-26	?
O=C(CCl)N1CCN(C(=O)C2COc3ccccc3O2)CC1 (stereo not drawn)	23µM*	?	3.7µM*	?	-95*	?
SMILES	HT1080 IDH1KD tx	ELG1 DNA repair	TDP1 cell noCPT	DT40 TDP1 CPT	IL1B secr inh	HT1080NT lethal
COc1ccc(-c2cc3c(o2)CCCC3OCCN2CCOCC2)cc1 (stereo not drawn)	-18%	/	?	?	5	-12%
Cc1cccc(NC(=O)Cn2nnc(C(=O)Nc3ccccc3Br)c2N)c1C	/	/	-14%	-15%	/	/
CCS(=O)(=O)Nc1cccc(C2=NN(C(=O)c3ccco3)C(c3ccco3)C2)c1 (stereo not drawn)	?	-14%	2.6µM*	4.6µM*	-22	?
Oc1ccc(Cl)c2cccnc12	-25%	/	1.8µM*	1.8µM*	-30	-7%
Cc1ccc(-n2[nH]c(C)c(C=Nc3ccc4[nH]c(=O)[nH]c4c3)c2=O)cc1	?	-25%	16µM*	16µM*	-28	?
Cc1ccc(NC(=O)CN2C(=O)COc3ccc(S(=O)(=O)NC4CCCC4)cc32)c(Cl)c1	/	/	?	-26%	/	/
CC(=O)c1cccc(NC(=S)NC(=O)c2cncc(Br)c2)c1	-1%	?	?	13µM*	23	-7%
O=C(Cc1ccc(NC(=O)N2CCSc3ncccc32)cc1)NCc1cccc(Cl)c1	/	/	21µM*	?	/	/
O=C1CCC(c2ccc3ccccc3c2)O1 (stereo not drawn)	0%	/	-3%	?	-1	19%
CC(C)(C)OC(=O)N1CCC(c2c(C(=O)N3CCN(C(=O)c4ccco4)CC3)cnn2-c2ccc(F)cc2)CC1	6%	?	11%	-10%	5	16%
CCOC(=O)C1(Cc2ccc(OC)cc2)CCN(C(=O)c2sc(C)nc2C)CC1	-6%	?	23µM*	26µM*	25	1%
Nc1ccccc1C(=O)N1O[C@@H]2C=C[C@H]1CC2	2%	?	-1%	-3%	1	6%
CCOc1cc(CNCCO)cc(Br)c1OCc1ccc(Cl)cc1	?	-6%	?	26µM*	-16	?
Brc1ccc2oc3c(N4CCOCC4)ncnc3c2c1	12%	?	12µM*	?	0	10%
COc1cc(NC(=O)c2cccc3c2C(=O)N(C2CCCCC2)C3)cc(OC)c1	/	/	?	-6%	/	/
O=C(CSc1nc2ccccc2c2nc(-c3ccccc3)nn12)Nc1ccc(F)cc1	/	/	15µM*	?	/	/
O=C(NCCN1CCCCC1)Nc1ccc(Br)cc1	-4%	-2%	-7%	4%	-23	-12%
Oc1ccc(-c2nc(-c3ccc(F)cc3)c(-c3ccncc3)[nH]2)cc1	-17%	0%	6.5µM*	?	67	-27%
O=C(CSc1nc2ccccc2c(=O)n1CC1CCCO1)Nc1ccccc1Cl (stereo not drawn)	-21%	-1%	-26%	6%	-17	-24%

Source: PubChem BioAssay
